Source: the supplement of paper PMC11732987, “Enantioselective OTUD7B fragment discovery through chemoproteomics screening and high-throughput optimisation” (Communications Chemistry, 2025)

Legend:
Experiment in all cases: log2 ratio of Biotin-Ahx-Ub-VS probe labelling (fragment/DMSO); higher = less target engagement (more negative = stronger competition), active = hit call of the paper (q ≤ 0.05, log2 ratio ≤ -1)
Details in all cases: compound concentration: 200 uM; treatment time: 3 h
USP42 = target: T1, USP42 (UniProt Q9H9J4)
T1 sequence (whole entry): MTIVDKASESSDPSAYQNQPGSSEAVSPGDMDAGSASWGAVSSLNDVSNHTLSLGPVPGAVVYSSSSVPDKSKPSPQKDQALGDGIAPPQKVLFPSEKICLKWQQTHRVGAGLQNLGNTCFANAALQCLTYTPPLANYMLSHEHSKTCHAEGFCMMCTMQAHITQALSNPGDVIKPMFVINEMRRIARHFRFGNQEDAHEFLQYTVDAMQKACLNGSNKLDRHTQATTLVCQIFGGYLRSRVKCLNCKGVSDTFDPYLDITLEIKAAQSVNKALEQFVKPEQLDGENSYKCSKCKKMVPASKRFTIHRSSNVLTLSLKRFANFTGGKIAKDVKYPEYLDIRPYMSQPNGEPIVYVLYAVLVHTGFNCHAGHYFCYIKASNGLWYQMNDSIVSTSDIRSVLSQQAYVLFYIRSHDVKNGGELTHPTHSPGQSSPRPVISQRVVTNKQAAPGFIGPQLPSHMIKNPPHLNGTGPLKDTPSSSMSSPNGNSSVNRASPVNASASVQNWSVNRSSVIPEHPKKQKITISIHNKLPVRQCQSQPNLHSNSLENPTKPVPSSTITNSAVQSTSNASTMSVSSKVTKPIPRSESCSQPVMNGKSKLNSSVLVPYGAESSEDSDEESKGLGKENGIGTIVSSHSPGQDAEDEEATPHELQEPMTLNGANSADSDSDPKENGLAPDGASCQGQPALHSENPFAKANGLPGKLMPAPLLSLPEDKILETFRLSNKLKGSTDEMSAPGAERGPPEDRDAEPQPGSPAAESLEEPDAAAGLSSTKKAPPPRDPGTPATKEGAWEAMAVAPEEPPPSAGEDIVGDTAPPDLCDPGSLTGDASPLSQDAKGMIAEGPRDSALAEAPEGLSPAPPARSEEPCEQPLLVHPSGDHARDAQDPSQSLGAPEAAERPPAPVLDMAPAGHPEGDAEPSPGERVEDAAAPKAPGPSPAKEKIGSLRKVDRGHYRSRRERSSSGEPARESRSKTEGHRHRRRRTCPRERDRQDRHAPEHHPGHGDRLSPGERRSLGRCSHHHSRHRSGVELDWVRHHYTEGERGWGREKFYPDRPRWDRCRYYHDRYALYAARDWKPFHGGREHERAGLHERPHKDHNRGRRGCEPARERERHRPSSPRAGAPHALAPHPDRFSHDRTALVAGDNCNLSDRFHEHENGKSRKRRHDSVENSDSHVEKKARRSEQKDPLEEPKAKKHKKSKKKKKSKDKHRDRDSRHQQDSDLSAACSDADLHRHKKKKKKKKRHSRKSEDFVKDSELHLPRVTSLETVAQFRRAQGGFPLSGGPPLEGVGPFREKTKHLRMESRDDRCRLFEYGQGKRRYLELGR
Summary of the method: (§1)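 Each value is an average log2 ratio of fragment to vehicle, tested by unpaired t-test. The underlying Spectronaut label-free quantities were global-median-normalised, and only proteins with ≥2 unique peptides were included. Triplicate HEK293T lysate samples (495 µg) were exposed to fragment at 200 µM or vehicle for 3 h, then to Biotin-Ahx-Ub-VS at 0.5 µM final for 1 h, before NeutrAvidin enrichment of labelled DUBs, LysC and trypsin digestion, and diaPASEF LC-MS/MS.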

USP46 = USP46 (UniProt P62068)
Summary of the method: as §1

USP47 = target: T2, USP47 (UniProt Q96K76)
T2 sequence (whole entry): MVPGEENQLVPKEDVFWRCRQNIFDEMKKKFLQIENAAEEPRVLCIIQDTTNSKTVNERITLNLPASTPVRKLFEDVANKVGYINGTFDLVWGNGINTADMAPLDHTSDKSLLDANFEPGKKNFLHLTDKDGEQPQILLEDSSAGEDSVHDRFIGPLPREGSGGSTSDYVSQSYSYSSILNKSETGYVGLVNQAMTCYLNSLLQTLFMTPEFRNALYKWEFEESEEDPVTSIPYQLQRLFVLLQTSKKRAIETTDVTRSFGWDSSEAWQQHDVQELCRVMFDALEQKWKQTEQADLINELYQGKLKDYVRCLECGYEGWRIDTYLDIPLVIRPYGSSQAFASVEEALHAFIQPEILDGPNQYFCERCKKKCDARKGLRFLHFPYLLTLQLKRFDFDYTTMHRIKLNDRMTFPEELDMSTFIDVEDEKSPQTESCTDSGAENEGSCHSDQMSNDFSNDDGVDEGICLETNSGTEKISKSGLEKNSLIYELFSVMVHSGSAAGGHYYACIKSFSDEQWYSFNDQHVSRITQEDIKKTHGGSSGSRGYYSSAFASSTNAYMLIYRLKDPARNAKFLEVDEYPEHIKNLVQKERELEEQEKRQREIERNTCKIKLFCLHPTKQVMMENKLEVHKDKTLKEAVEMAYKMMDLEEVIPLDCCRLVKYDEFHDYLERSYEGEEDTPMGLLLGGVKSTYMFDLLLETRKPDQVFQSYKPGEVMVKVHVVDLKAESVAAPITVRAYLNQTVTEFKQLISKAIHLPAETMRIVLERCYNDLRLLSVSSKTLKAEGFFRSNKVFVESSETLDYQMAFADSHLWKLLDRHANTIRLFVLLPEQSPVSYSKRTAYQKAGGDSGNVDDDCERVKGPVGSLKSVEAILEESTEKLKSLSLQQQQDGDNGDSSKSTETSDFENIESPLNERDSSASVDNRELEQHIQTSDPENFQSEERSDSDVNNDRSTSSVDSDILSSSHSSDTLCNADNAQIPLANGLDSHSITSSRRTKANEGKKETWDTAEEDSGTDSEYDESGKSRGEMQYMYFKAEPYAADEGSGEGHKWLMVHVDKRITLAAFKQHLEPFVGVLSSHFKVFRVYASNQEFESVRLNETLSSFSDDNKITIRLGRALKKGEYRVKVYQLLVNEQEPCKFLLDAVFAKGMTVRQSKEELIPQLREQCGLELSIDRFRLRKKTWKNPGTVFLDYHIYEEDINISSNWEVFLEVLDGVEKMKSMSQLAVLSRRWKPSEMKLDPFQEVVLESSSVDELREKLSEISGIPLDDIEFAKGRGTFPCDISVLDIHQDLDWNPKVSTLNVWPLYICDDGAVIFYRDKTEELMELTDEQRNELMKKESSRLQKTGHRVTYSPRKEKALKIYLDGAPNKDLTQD
Summary of the method: as §1

USP48 = target: T3, USP48 (UniProt Q86UV5)
T3 sequence (whole entry): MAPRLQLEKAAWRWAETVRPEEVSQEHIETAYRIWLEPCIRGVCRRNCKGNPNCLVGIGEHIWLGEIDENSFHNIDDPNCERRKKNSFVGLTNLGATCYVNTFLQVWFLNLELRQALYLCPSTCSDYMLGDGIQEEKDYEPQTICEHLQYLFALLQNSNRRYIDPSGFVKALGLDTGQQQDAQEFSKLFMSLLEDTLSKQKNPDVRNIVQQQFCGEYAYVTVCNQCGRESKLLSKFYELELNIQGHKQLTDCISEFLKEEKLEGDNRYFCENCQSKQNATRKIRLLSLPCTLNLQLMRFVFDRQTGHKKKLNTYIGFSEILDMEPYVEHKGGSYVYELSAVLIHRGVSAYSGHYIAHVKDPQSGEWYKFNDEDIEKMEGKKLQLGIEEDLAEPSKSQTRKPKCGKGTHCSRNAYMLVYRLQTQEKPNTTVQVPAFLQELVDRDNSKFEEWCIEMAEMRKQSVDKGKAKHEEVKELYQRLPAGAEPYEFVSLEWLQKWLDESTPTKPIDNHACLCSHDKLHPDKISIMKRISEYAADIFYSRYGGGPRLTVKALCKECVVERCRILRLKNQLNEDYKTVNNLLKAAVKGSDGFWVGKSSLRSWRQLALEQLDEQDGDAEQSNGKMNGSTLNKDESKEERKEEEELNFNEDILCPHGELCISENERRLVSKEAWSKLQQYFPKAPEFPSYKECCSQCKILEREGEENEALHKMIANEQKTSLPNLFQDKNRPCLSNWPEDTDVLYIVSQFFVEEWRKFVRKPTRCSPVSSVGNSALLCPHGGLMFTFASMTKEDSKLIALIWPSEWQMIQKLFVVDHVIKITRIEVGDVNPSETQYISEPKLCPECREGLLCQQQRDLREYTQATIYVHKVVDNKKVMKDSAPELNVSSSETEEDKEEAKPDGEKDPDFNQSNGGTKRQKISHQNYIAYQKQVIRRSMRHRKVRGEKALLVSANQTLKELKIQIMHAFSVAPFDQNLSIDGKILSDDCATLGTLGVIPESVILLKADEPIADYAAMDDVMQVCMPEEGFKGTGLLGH
Summary of the method: as §1

USP5 = target: T4, USP5 (UniProt P45974)
T4 sequence (whole entry): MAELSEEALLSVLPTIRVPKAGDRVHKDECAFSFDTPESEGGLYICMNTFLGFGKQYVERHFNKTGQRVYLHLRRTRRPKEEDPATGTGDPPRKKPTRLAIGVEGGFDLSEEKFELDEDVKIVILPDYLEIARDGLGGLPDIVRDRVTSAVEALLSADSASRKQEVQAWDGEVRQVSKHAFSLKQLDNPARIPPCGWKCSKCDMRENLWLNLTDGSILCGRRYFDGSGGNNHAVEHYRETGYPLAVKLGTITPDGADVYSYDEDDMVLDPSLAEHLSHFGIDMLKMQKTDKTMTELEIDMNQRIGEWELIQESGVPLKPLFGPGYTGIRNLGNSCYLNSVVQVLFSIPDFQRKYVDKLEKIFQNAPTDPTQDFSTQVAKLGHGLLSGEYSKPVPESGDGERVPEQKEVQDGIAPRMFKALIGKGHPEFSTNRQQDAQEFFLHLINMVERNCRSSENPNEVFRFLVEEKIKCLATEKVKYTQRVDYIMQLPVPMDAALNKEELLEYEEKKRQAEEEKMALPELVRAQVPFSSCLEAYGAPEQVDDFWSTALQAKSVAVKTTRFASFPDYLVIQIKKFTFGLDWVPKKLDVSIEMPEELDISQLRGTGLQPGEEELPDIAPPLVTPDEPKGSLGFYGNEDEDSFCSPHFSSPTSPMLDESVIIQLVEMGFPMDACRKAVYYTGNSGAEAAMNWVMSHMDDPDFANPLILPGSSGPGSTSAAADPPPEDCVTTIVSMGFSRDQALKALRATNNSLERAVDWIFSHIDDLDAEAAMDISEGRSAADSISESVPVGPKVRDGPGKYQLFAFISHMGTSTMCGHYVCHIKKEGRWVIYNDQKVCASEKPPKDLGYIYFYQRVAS
Summary of the method: as §1

USP54 = USP54 (UniProt Q70EL1)
Summary of the method: as §1

USP7 = USP7 (UniProt Q93009)
Summary of the method: as §1

USP8 = target: T5, USP8 (UniProt P40818)
T5 sequence (whole entry): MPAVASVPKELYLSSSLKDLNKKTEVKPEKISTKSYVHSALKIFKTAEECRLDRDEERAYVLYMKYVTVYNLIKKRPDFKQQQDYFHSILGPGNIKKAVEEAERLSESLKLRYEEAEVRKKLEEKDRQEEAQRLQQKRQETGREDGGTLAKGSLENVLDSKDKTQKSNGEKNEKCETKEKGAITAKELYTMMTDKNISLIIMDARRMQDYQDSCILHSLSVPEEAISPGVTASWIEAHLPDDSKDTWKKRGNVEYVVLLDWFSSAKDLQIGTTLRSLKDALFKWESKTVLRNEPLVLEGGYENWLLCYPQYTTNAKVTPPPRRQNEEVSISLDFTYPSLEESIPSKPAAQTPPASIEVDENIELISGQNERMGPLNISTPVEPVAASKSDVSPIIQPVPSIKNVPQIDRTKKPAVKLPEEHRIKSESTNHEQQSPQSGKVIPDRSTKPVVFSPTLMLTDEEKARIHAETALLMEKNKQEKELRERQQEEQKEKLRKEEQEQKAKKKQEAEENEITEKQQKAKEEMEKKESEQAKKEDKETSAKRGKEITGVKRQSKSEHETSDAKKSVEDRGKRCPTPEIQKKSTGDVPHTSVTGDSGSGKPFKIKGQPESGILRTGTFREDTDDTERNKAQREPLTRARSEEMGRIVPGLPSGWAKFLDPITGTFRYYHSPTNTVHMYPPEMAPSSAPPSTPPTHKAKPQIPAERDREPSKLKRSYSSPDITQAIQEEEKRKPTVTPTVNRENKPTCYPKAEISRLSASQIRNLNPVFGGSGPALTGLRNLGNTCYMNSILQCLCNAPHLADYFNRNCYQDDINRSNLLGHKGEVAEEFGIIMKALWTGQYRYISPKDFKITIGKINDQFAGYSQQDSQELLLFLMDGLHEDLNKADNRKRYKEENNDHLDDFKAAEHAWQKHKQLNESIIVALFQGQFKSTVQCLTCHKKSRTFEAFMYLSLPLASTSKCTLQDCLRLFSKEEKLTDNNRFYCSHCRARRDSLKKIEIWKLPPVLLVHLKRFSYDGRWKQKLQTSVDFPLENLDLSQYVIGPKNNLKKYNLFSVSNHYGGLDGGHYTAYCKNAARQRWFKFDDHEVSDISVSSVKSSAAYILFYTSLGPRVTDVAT
Summary of the method: as §1

USP9X = USP9X (UniProt Q93008)
Summary of the method: as §1

UniProt O00487 = target: UniProt O00487
Summary of the method: as §1

Measured: log2 ratio of Biotin-Ahx-Ub-VS probe labelling

Chain of UniProt O00487 (O00487 whole entry): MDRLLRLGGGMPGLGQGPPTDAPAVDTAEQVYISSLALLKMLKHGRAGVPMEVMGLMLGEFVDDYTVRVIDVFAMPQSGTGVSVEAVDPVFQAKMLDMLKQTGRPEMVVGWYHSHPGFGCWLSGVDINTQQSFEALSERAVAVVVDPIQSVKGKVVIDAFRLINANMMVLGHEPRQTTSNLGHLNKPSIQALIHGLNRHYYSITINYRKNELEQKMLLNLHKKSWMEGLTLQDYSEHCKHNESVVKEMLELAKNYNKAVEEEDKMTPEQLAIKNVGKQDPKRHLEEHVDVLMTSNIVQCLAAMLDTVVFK
Chain of USP46 (P62068 whole entry): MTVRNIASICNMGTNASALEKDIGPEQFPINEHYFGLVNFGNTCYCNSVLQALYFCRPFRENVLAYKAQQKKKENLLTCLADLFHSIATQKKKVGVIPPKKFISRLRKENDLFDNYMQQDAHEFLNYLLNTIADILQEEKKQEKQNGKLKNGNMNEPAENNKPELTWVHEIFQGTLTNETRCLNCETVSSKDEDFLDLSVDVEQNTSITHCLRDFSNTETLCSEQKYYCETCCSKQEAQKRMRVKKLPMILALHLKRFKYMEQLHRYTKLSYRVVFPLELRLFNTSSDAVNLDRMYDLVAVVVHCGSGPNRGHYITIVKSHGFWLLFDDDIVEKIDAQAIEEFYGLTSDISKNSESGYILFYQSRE
Chain of USP7 (Q93009 whole entry, looked up): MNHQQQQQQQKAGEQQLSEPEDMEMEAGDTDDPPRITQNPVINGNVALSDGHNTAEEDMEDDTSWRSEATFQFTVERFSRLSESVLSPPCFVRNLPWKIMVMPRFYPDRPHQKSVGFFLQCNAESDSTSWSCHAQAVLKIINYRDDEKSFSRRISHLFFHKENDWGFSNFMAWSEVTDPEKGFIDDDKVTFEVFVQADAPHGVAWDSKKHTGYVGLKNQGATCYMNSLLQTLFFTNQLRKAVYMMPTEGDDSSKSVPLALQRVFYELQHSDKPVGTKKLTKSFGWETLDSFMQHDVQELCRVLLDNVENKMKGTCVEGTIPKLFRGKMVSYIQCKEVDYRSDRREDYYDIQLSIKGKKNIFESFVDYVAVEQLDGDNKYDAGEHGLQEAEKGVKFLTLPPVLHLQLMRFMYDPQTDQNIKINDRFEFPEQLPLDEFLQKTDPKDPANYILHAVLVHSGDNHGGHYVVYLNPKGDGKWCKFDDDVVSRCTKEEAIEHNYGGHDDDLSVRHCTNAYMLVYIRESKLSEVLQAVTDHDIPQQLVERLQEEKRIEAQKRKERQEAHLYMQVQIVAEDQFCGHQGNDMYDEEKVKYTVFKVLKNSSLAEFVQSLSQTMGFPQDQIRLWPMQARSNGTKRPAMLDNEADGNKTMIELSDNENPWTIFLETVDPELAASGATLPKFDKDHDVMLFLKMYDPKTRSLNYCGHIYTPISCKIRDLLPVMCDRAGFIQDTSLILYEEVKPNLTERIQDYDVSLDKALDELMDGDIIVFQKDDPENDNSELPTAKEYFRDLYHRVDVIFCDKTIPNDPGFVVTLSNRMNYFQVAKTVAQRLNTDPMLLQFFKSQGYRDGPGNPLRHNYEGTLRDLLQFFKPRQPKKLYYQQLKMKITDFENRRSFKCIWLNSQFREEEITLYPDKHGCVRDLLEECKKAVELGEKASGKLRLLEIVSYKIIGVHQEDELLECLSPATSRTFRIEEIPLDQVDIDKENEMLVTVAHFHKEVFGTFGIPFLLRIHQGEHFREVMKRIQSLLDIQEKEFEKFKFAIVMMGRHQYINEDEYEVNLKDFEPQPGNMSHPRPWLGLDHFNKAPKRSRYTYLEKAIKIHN
Chain of USP54 (Q70EL1 whole entry): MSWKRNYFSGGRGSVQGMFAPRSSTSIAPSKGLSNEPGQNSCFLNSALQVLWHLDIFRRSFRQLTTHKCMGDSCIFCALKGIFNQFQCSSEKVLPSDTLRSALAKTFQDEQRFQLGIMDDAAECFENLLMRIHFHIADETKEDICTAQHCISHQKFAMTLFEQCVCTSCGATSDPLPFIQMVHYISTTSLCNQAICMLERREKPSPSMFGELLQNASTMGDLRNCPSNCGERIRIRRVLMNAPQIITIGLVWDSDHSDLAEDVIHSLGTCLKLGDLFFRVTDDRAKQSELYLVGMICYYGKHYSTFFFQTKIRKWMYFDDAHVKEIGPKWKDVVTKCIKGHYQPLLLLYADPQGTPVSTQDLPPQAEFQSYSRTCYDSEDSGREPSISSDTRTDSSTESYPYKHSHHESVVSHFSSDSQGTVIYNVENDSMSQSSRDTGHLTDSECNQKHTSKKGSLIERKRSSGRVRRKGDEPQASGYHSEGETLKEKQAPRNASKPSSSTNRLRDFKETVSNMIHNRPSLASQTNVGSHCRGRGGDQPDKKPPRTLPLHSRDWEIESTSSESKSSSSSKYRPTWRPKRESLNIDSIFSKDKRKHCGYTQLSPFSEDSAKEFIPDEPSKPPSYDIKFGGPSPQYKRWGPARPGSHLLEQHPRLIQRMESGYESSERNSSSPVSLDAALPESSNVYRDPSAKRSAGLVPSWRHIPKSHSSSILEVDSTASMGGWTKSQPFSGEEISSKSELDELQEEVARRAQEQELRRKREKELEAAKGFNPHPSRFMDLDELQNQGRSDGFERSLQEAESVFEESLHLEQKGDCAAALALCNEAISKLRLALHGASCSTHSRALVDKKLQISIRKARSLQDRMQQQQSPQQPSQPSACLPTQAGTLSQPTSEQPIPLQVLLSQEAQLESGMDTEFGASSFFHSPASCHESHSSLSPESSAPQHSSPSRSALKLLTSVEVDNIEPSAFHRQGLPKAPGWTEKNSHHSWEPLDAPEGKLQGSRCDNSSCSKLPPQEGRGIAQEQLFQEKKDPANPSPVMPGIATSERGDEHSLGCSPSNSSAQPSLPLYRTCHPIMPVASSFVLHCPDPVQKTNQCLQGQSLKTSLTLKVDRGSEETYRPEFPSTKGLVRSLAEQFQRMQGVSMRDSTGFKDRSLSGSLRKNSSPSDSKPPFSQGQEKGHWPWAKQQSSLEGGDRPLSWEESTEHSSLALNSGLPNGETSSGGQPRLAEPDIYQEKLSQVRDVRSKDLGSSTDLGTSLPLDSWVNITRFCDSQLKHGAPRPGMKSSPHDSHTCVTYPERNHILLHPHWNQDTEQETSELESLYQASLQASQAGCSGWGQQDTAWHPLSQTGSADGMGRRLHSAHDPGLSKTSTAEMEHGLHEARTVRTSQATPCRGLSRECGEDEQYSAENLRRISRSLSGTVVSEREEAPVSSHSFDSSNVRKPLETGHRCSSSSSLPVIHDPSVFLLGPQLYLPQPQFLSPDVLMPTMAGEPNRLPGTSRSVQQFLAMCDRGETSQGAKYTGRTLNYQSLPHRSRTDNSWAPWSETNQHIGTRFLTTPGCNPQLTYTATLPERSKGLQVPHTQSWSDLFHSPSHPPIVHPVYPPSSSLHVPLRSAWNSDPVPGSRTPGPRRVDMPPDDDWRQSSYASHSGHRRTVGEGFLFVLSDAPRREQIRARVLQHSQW

CN(C)S(=O)(=O)c1ccccc1CNC(=O)CCl
inactive: USP42 0.185 | USP46 0.0777 | USP47 -0.336 | USP48 -0.169 | USP5 0.419 | USP54 0.535 | USP7 -0.218 | USP8 -0.15 | USP9X -0.0424 | UniProt O00487 0.0834
